# According to the supplement of paper PMC9023506:
# Counter-ions that a name gives are not always drawn.
# Test system: Danio rerio larvae (5 dpf)
# Experiment: optomotor response to blue moving lines, difference vs DMSO (percentage points (treated minus DMSO)); higher = more of the behaviour than the DMSO vehicle control
# Settings: 10 µM; exposure time: 3 h pre-incubation + 3 h imaging
# Experimental: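 5-dpf wild-type zebrafish larvae were imaged in 96-well plates. They were treated with 190 Tocris FDA-approved drugs at 10 µM (1 µl/ml DMSO) for 3 h before and 3 h during imaging at 28.5 °C, 48 larvae per drug. Automated image analysis gave % time moving and optomotor responses. Values are drug group mean minus DMSO vehicle mean (n=844), in percentage points, for 10 behaviours.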
row,SMILES,optomotor response to blue moving lines
1,Cc1nc(-c2ccc(OCC(C)C)c(C#N)c2)sc1C(=O)O [Febuxostat],-7.14
2,O=C(O)c1cc(/N=N/c2ccc(S(=O)(=O)Nc3ccccn3)cc2)ccc1O [Sulfasalazine],-4.22
3,C#C[C@]1(O)CC[C@H]2[C@@H]3CCC4=CC(=O)CC[C@@H]4[C@H]3CC[C@@]21CC [Levonorgestrel],19.5
4,O=C1CCc2cc(OCCCCc3nnnn3C3CCCCC3)ccc2N1 [Cilostazol],6.53
5,COc1ccc(Cl)cc1C(=O)NCCc1ccc(S(=O)(=O)NC(=O)NC2CCCCC2)cc1 [Glibenclamide],1.29
6,CC/C(=C(\c1ccccc1)c1ccc(OCCN(C)C)cc1)c1ccccc1 [Tamoxifen citrate],-14.3
7,CCCCC1=NC2(CCCC2)C(=O)N1Cc1ccc(-c2ccccc2-c2nnn[nH]2)cc1 [Irbesartan],-14
8,CNS(=O)(=O)Cc1ccc2[nH]cc(CCN(C)C)c2c1 [Sumatriptan succinate],-3.13
9,O=C(NCC1CCCCN1)c1cc(OCC(F)(F)F)ccc1OCC(F)(F)F (stereo not given) [Flecainide acetate],9.21
10,CN1CCN(CCCN2c3ccccc3Sc3ccc(Cl)cc32)CC1 [Prochlorperazine dimaleate],12.2
11,O=C(O)CCCc1ccccc1 [Sodium 4-Phenylbutyrate],3.11
12,Cc1ccsc1C(=CCCN1CCC[C@@H](C(=O)O)C1)c1sccc1C [Tiagabine hydrochloride],24.1
13,CC1CNc2c(cccc2S(=O)(=O)N[C@@H](CCCNC(=N)N)C(=O)N2CC[C@@H](C)C[C@@H]2C(=O)O)C1 (stereo not given in full) [Argatroban],4.3
14,CNCc1ccc(-c2[nH]c3cc(F)cc4c3c2CCNC4=O)cc1 [Rucaparib camsylate],10.7
15,CCCCc1nc(Cl)c(CO)n1Cc1ccc(-c2ccccc2-c2nnn[nH]2)cc1 [Losartan potassium],-6.92
16,COc1c(C)c2c(c(O)c1C/C=C(\C)CCC(=O)OCCN1CCOCC1)C(=O)OC2 [Mycophenolate mofetil],16.8
17,COc1ccccc1OCCNCC(O)COc1cccc2[nH]c3ccccc3c12 (stereo not given) [Carvedilol],-0.112
18,N#Cc1ccc2[nH]cc(CCCCN3CCN(c4ccc5oc(C(N)=O)cc5c4)CC3)c2c1 [Vilazodone hydrochloride],-5.66
19,CO[C@H]1/C=C/O[C@@]2(C)Oc3c(C)c(O)c4c(O)c(c5c(nc6cc(C)ccn65)c4c3C2=O)NC(=O)/C(C)=C\C=C\[C@H](C)[C@H](O)[C@@H](C)[C@@H](O)[C@@H](C)[C@H](OC(C)=O)[C@@H]1C [Rifaximin],9.62
20,Brc1c(NC2=NCCN2)ccc2nccnc12,7.07

row,SMILES,optomotor response to blue moving lines
1,COc1ccc(C[C@@H](C)NC[C@H](O)c2ccc(O)c(NC=O)c2)cc1 [Arformoterol tartrate],-4.26
2,COc1cc(Nc2c(C#N)cnc3cc(OCCCN4CCN(C)CC4)c(OC)cc23)c(Cl)cc1Cl [Bosutinib],-9.89
3,CCc1ccc(CCOc2ccc(CC3SC(=O)NC3=O)cc2)nc1 (stereo not given) [Pioglitazone hydrochloride],-1.78
4,COc1ccc(-c2ccc3cc(C(=O)O)ccc3c2)cc1C12CC3CC(CC(C3)C1)C2 [Adapalene],-1.19
5,CCCc1nc(C(C)(C)O)c(C(=O)O)n1Cc1ccc(-c2ccccc2-c2nnn[nH]2)cc1 [Olmesartan],3.07
6,CC(C)(C)NC(=O)[C@@H]1C[C@@H]2CCCC[C@@H]2CN1C[C@@H](O)[C@H](Cc1ccccc1)NC(=O)[C@H](CC(N)=O)NC(=O)c1ccc2ccccc2n1 [Saquinavir mesylate],-2.78
7,NC(=O)N1c2ccccc2C=Cc2ccccc21 [Carbamazepine],12.9
8,CC(C)[C@H]1CC[C@H](C(=O)N[C@H](Cc2ccccc2)C(=O)O)CC1 [Nateglinide],11.9
9,CCCc1nc2c(C)cc(-c3nc4ccccc4n3C)cc2n1Cc1ccc(-c2ccccc2C(=O)O)cc1 [Telmisartan],8.47
10,CCCCCCCCc1ccc(CCC(N)(CO)CO)cc1,-1.76
11,CC#C[C@]1(O)CC[C@H]2[C@@H]3CCC4=CC(=O)CCC4=C3[C@@H](c3ccc(N(C)C)cc3)C[C@@]21C [Mifepristone],11
12,COCCCOc1cc(C[C@@H](C[C@H](N)[C@@H](O)C[C@H](C(=O)NCC(C)(C)C(N)=O)C(C)C)C(C)C)ccc1OC [Aliskiren hemifumarate],-5.15
13,CCC(=O)O[C@]1(C(=O)SCF)[C@H](C)C[C@H]2[C@@H]3C[C@H](F)C4=CC(=O)C=C[C@]4(C)[C@@]3(F)[C@@H](O)C[C@@]21C [Fluticasone propionate],-10.1
14,COC(c1ccccc1)(c1ccccc1)[C@H](Oc1nc(C)cc(C)n1)C(=O)O [Ambrisentan],-7.26
15,CCN(CC)CCNC(=O)c1c(C)[nH]c(/C=C2\C(=O)Nc3ccc(F)cc32)c1C [Sunitinib malate],-5.69
16,N[C@@H]1[C@H]2CN(c3nc4c(cc3F)c(=O)c(C(=O)O)cn4-c3ccc(F)cc3F)C[C@@H]12 [Trovafloxacin mesylate],14.1
17,Cn1cnc([N+](=O)[O-])c1Sc1ncnc2[nH]cnc12 [Azathioprine],9.74
18,CCOc1nc2cccc(C(=O)O)c2n1Cc1ccc(-c2ccccc2-c2noc(=O)[nH]2)cc1 [Azilsartan],7.48
19,COc1c(C)c2c(c(O)c1C/C=C(\C)CCC(=O)O)C(=O)OC2 [Mycophenolic acid],7
20,Nc1nc2c(ncn2COCCO)c(=O)[nH]1 [Acyclovir],10.2
